Shown are actives, neighbours in structure and some others; about 2.5% of the full set was active somewhere.
rRNA inh HTS: inhibits bacterial ribosomal RNA function over humanized ribosomes | AID 720706 | E. coli WT GFP vs humanized-ribosome RFP mutants, fluorescence, 24 h; active compounds read low; DMSO median 0, no signal -100 | GFP signal change (wild-type ribosome), % (test concentration not listed) | 1.6% of 350,000 active;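 active = significant combined selectivity score with lowered wild-type GFP, culture density cut under 30%, mutant RFP and density less affected; inactive = any of these conditions unmet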
RAD52 inh: RAD52 (human) annealing inhibition. recombinant RAD52 DNA annealing, FRET fluorescence. inhibition, % at 18.7 µM. 0.46% of 360,000 active. AID 651710;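 active = every replicate showing at least 50% inhibition; inconclusive = mean inhibition at least 50% but not in every replicate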
CASP6 VEID inh: blocks human caspase-6 cleavage activity. purified caspase-6, Z-VEID-R110 cleavage fluorescence. P55212. inhibition, % at 12.5 µM. AID 686996. 0.53% of 350,000 active;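 active = mean inhibition across replicates at least about 35%, with every replicate also reaching that limit, limit read from the data; inconclusive = only one of the two criteria met; inactive = neither criterion met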;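 also: 0% = median of neutral control wells and 100% = no fluorescence left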
NSD2 inh: NSD2 (human) methyltransferase inhibition; AID 743445; inhibition, % at 12.5 µM; 0.54% of 310,000 active; NSD2 peptide methylation, AlphaScreen, 120 min; O96028; in the data active = inhibition above about 50%
Target sequence (O96028 whole entry, looked up): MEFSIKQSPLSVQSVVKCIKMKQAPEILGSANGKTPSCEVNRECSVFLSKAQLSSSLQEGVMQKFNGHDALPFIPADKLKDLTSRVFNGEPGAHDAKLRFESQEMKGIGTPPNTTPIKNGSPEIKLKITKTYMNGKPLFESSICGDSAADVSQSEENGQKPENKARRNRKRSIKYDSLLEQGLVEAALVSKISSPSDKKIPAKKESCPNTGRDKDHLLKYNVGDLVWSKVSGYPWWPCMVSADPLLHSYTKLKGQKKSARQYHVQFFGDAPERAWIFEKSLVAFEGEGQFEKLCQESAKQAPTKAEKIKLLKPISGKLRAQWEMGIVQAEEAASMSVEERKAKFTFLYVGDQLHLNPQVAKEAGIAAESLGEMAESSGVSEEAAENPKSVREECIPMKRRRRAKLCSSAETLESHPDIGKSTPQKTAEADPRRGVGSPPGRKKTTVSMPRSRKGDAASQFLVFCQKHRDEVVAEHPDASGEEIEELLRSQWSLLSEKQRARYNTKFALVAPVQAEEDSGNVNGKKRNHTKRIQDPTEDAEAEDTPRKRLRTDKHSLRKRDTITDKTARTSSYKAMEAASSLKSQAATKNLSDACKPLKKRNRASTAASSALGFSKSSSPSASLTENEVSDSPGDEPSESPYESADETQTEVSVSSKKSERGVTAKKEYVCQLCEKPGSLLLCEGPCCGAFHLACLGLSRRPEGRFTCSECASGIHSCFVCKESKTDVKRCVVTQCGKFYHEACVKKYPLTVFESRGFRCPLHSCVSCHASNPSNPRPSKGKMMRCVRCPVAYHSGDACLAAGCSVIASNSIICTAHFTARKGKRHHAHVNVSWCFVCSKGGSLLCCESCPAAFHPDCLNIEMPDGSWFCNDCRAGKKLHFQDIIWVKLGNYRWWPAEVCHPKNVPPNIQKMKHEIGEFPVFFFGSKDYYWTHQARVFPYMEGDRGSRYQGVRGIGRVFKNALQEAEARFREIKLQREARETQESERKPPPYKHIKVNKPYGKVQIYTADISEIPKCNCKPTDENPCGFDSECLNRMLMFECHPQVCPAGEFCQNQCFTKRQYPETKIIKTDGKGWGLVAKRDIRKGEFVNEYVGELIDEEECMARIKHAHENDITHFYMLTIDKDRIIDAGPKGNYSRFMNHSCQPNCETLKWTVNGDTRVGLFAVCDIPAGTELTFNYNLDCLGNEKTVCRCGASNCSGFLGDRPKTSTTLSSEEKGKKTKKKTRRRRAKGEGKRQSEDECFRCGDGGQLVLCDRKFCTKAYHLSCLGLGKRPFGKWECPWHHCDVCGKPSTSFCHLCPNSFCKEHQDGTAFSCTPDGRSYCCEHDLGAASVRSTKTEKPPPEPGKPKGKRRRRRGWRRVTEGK
MLL AF4-AF9 inh: inhibitors of human MLL-AF4/AF9 interaction; AlphaScreen, biotin-AF4 peptide binding to FLAG-AF9; P42568; 0.47% of 350,000 active; AID 651704; inhibition, % at 10 µM;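 active = every replicate reaching a set inhibition limit, whatever the replicate mean, cut at about 25% in these data; inconclusive = mean inhibition reaches that limit but some replicates miss it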;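 also: 0% = plate neutral control median and 100% = total signal loss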
AID977621: wild-type E. coli growth inhibition versus H69 humanized strain – H69 mutant RFP, wild-type GFP, cherry-pick, dose response; 1,900 tested, under 10 active; activity change, negative = inhibition at 50 µM; fluorescence, 24 h; shares compounds with rRNA inh HTS;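 active = Wild-type ribosome reporter drop at least double the humanized mutant ribosome reporter drop, growth loss under a set limit; inconclusive = no clear call, values can overlap the other calls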;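 also: wild-type GFP and H69 mutant RFP strains grown together 50/50 in each well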
AID977628: E. coli growth inhibition, wild-type GFP versus h24 humanized RFP strain, dose response, h24 mutant RFP vs wild-type GFP, cherry-pick; shares compounds with rRNA inh HTS; E. coli WT GFP strain growth, fluorescence, 24 h; activity change, negative = inhibition at 50 µM; 1,900 tested, under 10 active; AID 977628;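 active = compound lowering the normal-ribosome reporter at least twice as much as the humanized-ribosome reporter, growth loss under a set limit; inconclusive = no clear call, values can overlap the other calls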;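 also: wild-type GFP and h24 humanized RFP strains co-cultured 1 to 1 per well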
Starred values were filed as active, the others as inactive; ? = inconclusive; . = no result shown.

SMILES	rRNA inh HTS	RAD52 inh	CASP6 VEID inh	NSD2 inh	MLL AF4-AF9 inh	AID977621	AID977628
COc1cc2cc(-c3ccc(O)cc3O)nc(C)c2cc1OC	-21.1	-2.6	-7.3	-0.7	-6.3	.	.
CC(Oc1ccccc1)C(=O)NC1CCCCCCC1 (centres undefined)	3.1	0.3	1.3	-1.5	-3.0	.	.
O=C(Nc1cccc(F)c1)N1[C@@H]2CNC[C@H]1C2c1ccc(-c2ccncc2)cc1 (some centres undefined)	-25.1*	18.0	-0.2	.	-0.3	-17.7	-1.75
C[C@@H]1CN([C@@H](C)CO)C(=O)c2cc(C#CC3CCCCC3)cnc2O[C@@H]1CN(C)C(=O)Nc1ccccc1	2.5	-3.6	.	.	4.0	.	.
Cc1ccc(N2C(=S)NC3c4cc(Cl)ccc4OC2(C)C3C(=O)N(C)C)cc1 (centres undefined)	-21.6*	-2.7	-1.8	15.7	?	-13	?
CCCNc1ccc(C(=O)OCC)cc1[N+](=O)[O-]	-30.5*	-18.0	-2.7	3.7	-3.3	-6.22	-11.8
Cc1cc(CNC(=O)c2cc(-c3ccccc3)nc3ccccc23)nn1C	-23.9*	-13.7	0.8	3.3	-1.5	-7.07	-14.4
CC(=O)Nc1ccc(OCC(=O)N2CCC(Cc3ccccc3)CC2)cc1	-19.5*	3.9	-5.0	-2.3	2.1	-25.8	.
COC(CNC(=O)CCc1c(C)nc2c(c(C)nn2-c2ccc(C)cc2)c1C)OC	-1.4	-7.4	0.4	-1.7	-0.9	.	.
Cc1occc1-c1nnc(SCC(=O)Nc2nc(-c3ccccc3)cs2)o1	-24.4*	-10.5	-3.7	1.8	9.5	?	-7.24
COc1ccc(NC(=O)Nc2ccc3c(c2)[C@@H]2C[C@@H](CC(=O)NCc4ccncc4)O[C@H](CO)[C@@H]2O3)cc1	1.5	-2.5	2.7	.	0.6	.	.
O=C([C@@H]1[C@@H](CO)[C@@H]2Cn3c(ccc(C4=CCCC4)c3=O)[C@@H]2N1CC1CC1)N1CCCCC1	-1.5	-22.0	-1.6	.	2.0	.	.
CN(C(=O)c1ccc(F)cc1)c1ccc(OCC(=O)Nc2ccccc2C(=O)O)cc1	-13.8*	-8.9	3.5	-2.9	-1.3	-0.787	?
COc1ccc(N2CCN(C3CCCN(S(=O)(=O)c4ccccc4)C3)CC2)cc1 (centres undefined)	-5.0	-8.2	1.5	7.8	6.0	.	.
CCN(CC)CCN(C(=O)c1ccc2c(c1)CCCC2)c1nc2ccc(F)cc2s1	-23.4*	-16.6	-2.0	-0.9	-5.2	-12.7	.
CC(C)c1ccc(-c2nc3ccccc3s2)cc1	-16.0*	-11.3	0.9	-0.9	-4.6	-3.12	-4.91
O=C(Nc1ccc(Br)cc1)c1cccnc1N1CCCCC1	-33.8*	-15.9	-12.1	-2.8	-1.9	-4.39	-7.93
CCc1cc2c(N[C@@H](Cc3c[nH]c4ccccc34)C(=O)O)ncnc2s1	.	.	.	0.4	.	.	.
COc1ccc2c3c(n(C)c2c1)[C@@H](CO)N(C(=O)Nc1ccc(F)cc1)CC31CN(C)C1	-1.3	.	.	.	.	.	.
Cn1c(CCN2CCOCC2)nc2cc(NC(=O)c3cccs3)ccc21	-18.1*	-4.9	-0.7	-0.6	-0.2	-9.78	?
CN1CCN(C(=O)C[C@@H]2CC[C@H]3[C@@H](COC[C@@H](O)CN3Cc3cccc(-c4ccncc4)c3)O2)CC1	-2.9	0.4	3.1	.	-2.5	.	.
O=[N+]([O-])c1ccc2c(c1)nnn2-c1ccccc1	13.9	-19.7	-0.4	1.7	-5.6	.	.
Cn1c(=O)c2c(nc(N3CCOCC3)n2C/C=C/c2ccccc2)n(C)c1=O	-18.4*	-0.4	-4.9	0.1	3.9	-9.2	-11.2
CC1CCCCN1CC(O)COCCC12CC3CC(CC(C3)C1)C2 (centres undefined)	-28.7*	1.3	3.2	.	3.2	-23.1	.
COC(=O)[C@@H](Cc1c[nH]c2ccccc12)NCc1cccc(B(O)O)c1	-20.2*	-19.3	0.0	.	2.5	?	.
SMILES	rRNA inh HTS	RAD52 inh	CASP6 VEID inh	NSD2 inh	MLL AF4-AF9 inh	AID977621	AID977628
COC(=O)c1cc(S(=O)(=O)NCc2ccc3c(c2)OCO3)cn1C	-13.0*	-5.4	4.7	-5.9	-0.8	-4.93	-6.89
COc1cccc(S(=O)(=O)Nc2ccc3c(c2)[C@H]2C[C@@H](CC(=O)NCc4ccc(Cl)cc4)O[C@H](CO)[C@H]2O3)c1	0.7	14.9	-1.2	.	0.0	.	.
O=C(O)C1=C[C@@H](c2ccc3c(c2)Cc2ccccc2-3)C[C@@H](OCCCCO)O1	.	-27.5	1.4	.	2.8	.	.
CC(=O)N1CCOc2ccc(S(=O)(=O)N(C)c3ccc(C)cc3)cc21	-21.4*	-13.9	-0.4	-4.4	-1.8	-13.1	.
CN(Cc1ccc(F)cc1)C(=O)CN1CCN(S(=O)(=O)c2ccc3c(c2)OCCCO3)CC1	-17.6*	-2.3	11.4	-0.1	2.6	.	?
COc1cccc(CNC(=O)CCC2CCCN(C(=O)c3cc4ccccc4o3)C2)c1 (centres undefined)	-32.3*	-3.4	7.6	-2.8	-0.9	-4.22	.
Nc1ccc(C(=O)OCCc2ccccc2)cc1	-30.4*	-11.4	-1.0	.	-1.4	-8.98	-4.72
COCCOC(=O)N1C(=O)[C@@]2(c3cc(C#CC4(O)CCCCCC4)ccc31)[C@H](c1ccc(OCCO)cc1)N1[C@H](c3ccccc3)[C@H](c3ccccc3)OC(=O)[C@H]1[C@@H]2C(=O)N1CCN(c2ncccn2)CC1	.	7.2	0.2	.	-2.1	.	.
Cc1cccc(C)c1NC(=O)C1(C)CSCC(=O)N1CCOc1ccccc1 (centres undefined)	-22.4*	3.9	1.8	.	-2.9	-12	-18
C[C@@H]1CCCCO[C@@H](CN(C)Cc2ccccc2)[C@@H](C)CN([C@H](C)CO)C(=O)c2cc(NS(=O)(=O)c3cn(C)cn3)ccc2O1	1.6	-3.6	-2.8	.	-11.1	.	.
COc1ccc(CN(C)C[C@H]2Oc3ccc(NS(=O)(=O)c4cccs4)cc3CC(=O)N([C@H](C)CO)C[C@@H]2C)cc1	-2.3	7.6	-1.1	.	-0.2	.	.
CC(=O)Nc1cccc(OCc2ccc([N+](=O)[O-])cc2)c1	-23.1*	-5.9	0.9	-0.5	0.4	-5.95	-6.55
Clc1ccc(-c2csc(N/N=C/c3ccco3)n2)cc1	2.8	-2.7	-0.7	-0.1	2.4	.	.
CCc1ccccc1NC(=S)N1N=CCC1c1ccccc1 (centres undefined)	-5.4	4.1	1.8	-3.2	-0.8	.	.
COCc1[nH]nc2c1C(c1ccc3c(c1)OCO3)N(c1ccc(OC)cc1)C2=O (centres undefined)	-29.7*	-3.0	0.5	2.6	-0.8	4.74	0.031
COc1ccc(S(=O)(=O)Nc2cccc3c2O[C@@H](CN(C)Cc2ccc(Cl)c(Cl)c2)[C@H](C)CN([C@@H](C)CO)C3=O)cc1	-4.3	.	.	.	.	.	.
O=C(Nc1ccc(C(=O)Nc2ccccc2Cl)cc1)c1cccnc1	-19.9*	-17.2	2.1	0.0	-1.3	-1.82	-11.4
Cc1ccc(S(=O)(=O)N(C)C[C@@H]2Oc3ccc(NS(=O)(=O)c4cn(C)cn4)cc3CC(=O)N([C@@H](C)CO)C[C@H]2C)cc1	1.1	.	.	.	.	.	.
CN(c1ccccc1)c1nc(N)c([N+](=O)[O-])c(N2CCCCC2)n1	-25.4	-3.3	-0.6	10.1	9.8	.	.
Cc1ccc2nc3c(c(N)c2c1)CCN3c1ccccc1	.	.	.	13.3	.	.	.
